Read-out in assay [1]: Monokine induced gamma interferon (MIG), CXCL9 (gene 4283)
The assay can be described thus: BSK_SAg_MIG: BioMAP Diversity Plus: SAg Assay for Monokine induced gamma interferon (MIG) Biomarker Activity (AID 2283092). The conditions noted are these: primary human HUVEC with PBMC; actives raise or lower the signal. The gist of the method: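 HUVEC plus human PBMC co-culture, chemicals dosed and MIG (CXCL9) quantified by ELISA at 24 h. Bidirectional curve fitting against DMSO as negative control and baseline, so both gain and loss of signal count as activity.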

A short description of assay [2]: BSK_SAg_PBMCCytotoxicity: PBMC Cytotoxicity Assessment in the BioMAP Diversity Plus: SAg Assay (AID 2283093).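 For AC50: PBMC superantigen activated with SEB plus TSST-1 one hour after compound addition.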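 Note: PBMC viability measured as Alamar Blue reduction fluorescence at 546/580 nm; fitted both ways against DMSO so a hit may be loss or gain of signal.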 The conditions noted are these: primary human HUVEC with PBMC. The gist of the method:
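Alamar Blue reduction (6 h, ex/em 546/580 nm) read after 90 h culture of PBMC pre-dosed 1 h then stimulated with SEB plus TSST-1, 20 ng/mL each. Gain or loss of signal fitted relative to DMSO.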

Read-out in assay [3]: Interleukin-8 (IL8), CXCL8 (gene 3576)
The assay can be described thus: BSK_SAg_IL8: BioMAP Diversity Plus: SAg Assay for Interleukin-8 (IL8) Biomarker Activity (AID 2283094). Conditions: primary human HUVEC with PBMC; actives raise or lower the signal. In a few lines: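 Chemicals were dosed onto a human endothelial–PBMC co-culture, and IL-8 was quantified by ELISA after 24 h. Both increases and decreases were fitted relative to DMSO.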

Assay [4] in a line: BSK_SAg_Proliferation: Cell Proliferation Assessment in the BioMAP Diversity Plus: SAg Assay (AID 2283095).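 Note: relative cell number as total protein by SRB absorbance in sub-confluent culture.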 The conditions noted are these: primary human HUVEC with PBMC. In a few lines: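 Absorbance of sulforhodamine B at 560 nm reports total protein in a human vascular endothelial/PBMC co-culture after 96 h chemical exposure. Gain or loss of signal is fitted in both directions against DMSO.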

Assay [5] in a line: BSK_SAg_SRB: Viability Assessment in the BioMAP Diversity Plus: SAg Assay (AID 2283096).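 Note: cells read one day after compound addition; hits may be either gain or loss of signal compared with DMSO.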 The conditions noted are these: primary human HUVEC with PBMC. In a few lines:
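SRB absorbance at 560 nm served as the viability read-out. Cells (HUVEC plus peripheral blood mononuclear cells) were TCA-fixed and stained 24 h post-dosing; activity fitted in both directions against DMSO controls.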

In assay [6] the target is human CYP19A1, CYP19A1 (gene 1588) (UniProt P11511). The assay can be described thus: NVS_ADME_hCYP19A1: NovaScreen (NVS) CYP450-related Enzyme Activity (ADME) Assay for human CYP19A1 (AID 2283098; active = hit-call score of the fitted dose curve at least 0.9, where 1 is the maximum). In a few lines: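 Primary testing was in duplicate at a single 10 uM concentration, with actives followed up in concentration-response series. Fluorescence read-out of recombinant enzyme activity at 0.5 h, cell-free. Acetonitrile was the negative-control baseline.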

Assay [7] has as its target human CYP2A6, CYP2A6 (gene 1548) (UniProt P11509). Kind of assay: NVS_ADME_hCYP2A6: NovaScreen (NVS) CYP450-related Enzyme Activity (ADME) Assay for human CYP2A6 (AID 2283099; active = hit-call score of the fitted dose curve at least 0.9, where 1 is the maximum). In a few lines:
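Recombinant human CYP2A6 from insect cells was incubated with chemical for 0.5 h and activity read by fluorescence. Single-concentration duplicates at 10 uM preceded concentration-response testing to 20 uM, with activity referenced to acetonitrile.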

Assay [8] concerns the target human CYP1A1, CYP1A1 (gene 1543) (UniProt P04798). Kind of assay: NVS_ADME_hCYP1A1: NovaScreen (NVS) CYP450-related Enzyme Activity (ADME) Assay for human CYP1A1 (AID 2283100; active = hit-call score of the fitted dose curve at least 0.9, where 1 is the maximum). In a few lines: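 Compounds first went through duplicate single-concentration testing at 10 uM against purified CYP1A1. Those passing a threshold such as 30% inhibition entered singleton dose-response, highest concentration 20 uM. Signal was fluorescence measured after 1 hour.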

In assay [9] the target is human CYP1A2, CYP1A2 (gene 1544) (UniProt P05177). The assay can be described thus: NVS_ADME_hCYP1A2: NovaScreen (NVS) CYP450-related Enzyme Activity (ADME) Assay for human CYP1A2 (AID 2283102; active = hit-call score of the fitted dose curve at least 0.9, where 1 is the maximum). The gist of the method: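 Compounds were tested at 10 uM in duplicate against recombinant CYP1A2 produced in insect cells. Enzyme activity was measured by fluorescence 0.5 h after dosing, with loss of signal versus acetonitrile control. Active compounds were re-tested in concentration series.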

Assay [10] deals with human CYP2B6, CYP2B6 (gene 1555) (UniProt P20813). The assay can be described thus: NVS_ADME_hCYP2B6: NovaScreen (NVS) CYP450-related Enzyme Activity (ADME) Assay for human CYP2B6 (AID 2283101; active = hit-call score of the fitted dose curve at least 0.9, where 1 is the maximum). How it is done:
NVS_ADME_hCYP2B6 is a biochemical, single-readout assay that uses extracted gene-proteins in a cell-free assay. Measurements were taken 1 hour after chemical dosing in a 96-well plate.NVS_ADME_hCYP2B6 is one of one assay component(s) measured or calculated from the NVS_ADME_hCYP2B6 assay. It is designed to make measurements of enzyme activity, a form of enzyme reporter, as detected with fluorescence intensity signals by Fluorescence technology.Data from the assay component NVS_ADME_hCYP2B6 was analyzed into 1 assay endpoint. This assay endpoint, NVS_ADME_hCYP2B6, was analyzed in the positive analysis fitting direction relative to Acetonitrile as the negative control and baseline of activity. Using a type of enzyme reporter, loss-of-signal activity can be used to understand changes in the enzymatic activity as they relate to the gene CYP2B6. Furthermore, this assay endpoint can be referred to as a primary readout, because this assay has produced multiple assay endpoints where this one serves a enzymatic activity function. To generalize the intended target to other relatable targets, this assay endpoint is annotated to the cyp intended target family, where the subfamily is xenobiotic metabolism.
Binding assays used specific radioligands (tritiated, iodinated) with non-radioactive competitive displacement ligands in agonist or antagonist protocols (as indicated) and various reference compounds and inhibitors to titrate specific binding to receptors and transporters. Most enzyme assays (CYPs, kinases, phosphatases, proteases, HDACs) used recombinant protein and specific substrates (fluorescence mostly, some colorimetric and radioactive) and inhibitors, followed by a biochemical separation of substrate and product. All assays for the biochemical HTS were initially run in duplicate at a single concentration (10 uM for CYP450 assays and 25 uM for all others). […] Each assay was run with positive and negative controls, and concurrent controls on every plate. The follow-up (secondary) screen tested active chemical-pairs in concentration series, as well as a few additional assays not tested in the primary screen, some selected negative inactives, and several cases re-run in the concentration series for confirmatory purposes.

Values joined by “and” are separate entries in the source; they are usually repeats but may differ in a detail not shown here. Equal entries are not always repeated. Results filed as inconclusive are left out. More than one record can exist for a structure, and the calls need not agree. Active and inactive are the calls of the source. Rule for the calls, unless noted: active = hit-call score of the fitted dose curve at least 0.9, where 1 is the maximum; inactive = score below 0.9.

Sequence of human CYP19A1, CYP19A1 (gene 1588) (P11511 whole entry, looked up): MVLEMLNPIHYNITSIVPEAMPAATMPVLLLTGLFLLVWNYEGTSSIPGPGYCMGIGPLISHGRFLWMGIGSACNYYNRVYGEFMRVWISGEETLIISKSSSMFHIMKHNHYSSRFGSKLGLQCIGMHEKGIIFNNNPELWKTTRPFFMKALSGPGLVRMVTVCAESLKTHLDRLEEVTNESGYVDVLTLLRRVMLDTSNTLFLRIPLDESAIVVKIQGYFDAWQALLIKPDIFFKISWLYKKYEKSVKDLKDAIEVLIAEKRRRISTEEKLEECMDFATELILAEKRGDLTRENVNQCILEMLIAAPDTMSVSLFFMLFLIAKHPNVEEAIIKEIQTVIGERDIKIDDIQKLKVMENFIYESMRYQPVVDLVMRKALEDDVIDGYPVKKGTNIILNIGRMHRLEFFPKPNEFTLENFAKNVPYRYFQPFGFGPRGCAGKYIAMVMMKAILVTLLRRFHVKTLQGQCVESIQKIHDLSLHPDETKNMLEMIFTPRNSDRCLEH
Sequence of human CYP1A2, CYP1A2 (gene 1544) (P05177 whole entry, looked up): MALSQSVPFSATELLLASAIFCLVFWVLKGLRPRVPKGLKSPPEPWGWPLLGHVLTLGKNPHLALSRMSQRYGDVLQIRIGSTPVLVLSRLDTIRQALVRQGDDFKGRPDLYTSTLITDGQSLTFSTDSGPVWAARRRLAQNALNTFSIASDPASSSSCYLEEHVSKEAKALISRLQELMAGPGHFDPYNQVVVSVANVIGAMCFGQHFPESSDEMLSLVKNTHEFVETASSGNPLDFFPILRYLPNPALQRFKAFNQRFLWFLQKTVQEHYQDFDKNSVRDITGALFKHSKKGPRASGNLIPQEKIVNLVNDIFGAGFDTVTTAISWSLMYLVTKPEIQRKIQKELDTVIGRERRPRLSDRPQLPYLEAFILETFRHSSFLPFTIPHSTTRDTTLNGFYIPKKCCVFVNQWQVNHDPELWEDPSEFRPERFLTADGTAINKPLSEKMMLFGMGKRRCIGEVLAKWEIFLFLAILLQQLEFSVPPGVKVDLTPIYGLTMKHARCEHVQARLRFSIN
Sequence of human CYP1A1, CYP1A1 (gene 1543) (P04798 whole entry, looked up): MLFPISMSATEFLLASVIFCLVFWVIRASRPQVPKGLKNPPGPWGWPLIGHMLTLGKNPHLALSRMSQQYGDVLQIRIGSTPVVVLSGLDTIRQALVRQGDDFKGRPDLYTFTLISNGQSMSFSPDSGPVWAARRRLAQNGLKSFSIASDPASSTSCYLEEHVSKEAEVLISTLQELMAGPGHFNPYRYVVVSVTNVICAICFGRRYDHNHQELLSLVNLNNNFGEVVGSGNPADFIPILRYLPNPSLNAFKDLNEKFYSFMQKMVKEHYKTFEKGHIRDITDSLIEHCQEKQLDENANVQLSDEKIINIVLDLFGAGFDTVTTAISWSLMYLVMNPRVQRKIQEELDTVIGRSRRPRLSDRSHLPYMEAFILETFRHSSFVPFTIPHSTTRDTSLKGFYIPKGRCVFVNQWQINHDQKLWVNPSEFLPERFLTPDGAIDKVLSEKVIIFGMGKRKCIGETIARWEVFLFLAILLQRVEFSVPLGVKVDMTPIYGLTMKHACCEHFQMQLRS
Sequence of human CYP2B6, CYP2B6 (gene 1555) (P20813 whole entry, looked up): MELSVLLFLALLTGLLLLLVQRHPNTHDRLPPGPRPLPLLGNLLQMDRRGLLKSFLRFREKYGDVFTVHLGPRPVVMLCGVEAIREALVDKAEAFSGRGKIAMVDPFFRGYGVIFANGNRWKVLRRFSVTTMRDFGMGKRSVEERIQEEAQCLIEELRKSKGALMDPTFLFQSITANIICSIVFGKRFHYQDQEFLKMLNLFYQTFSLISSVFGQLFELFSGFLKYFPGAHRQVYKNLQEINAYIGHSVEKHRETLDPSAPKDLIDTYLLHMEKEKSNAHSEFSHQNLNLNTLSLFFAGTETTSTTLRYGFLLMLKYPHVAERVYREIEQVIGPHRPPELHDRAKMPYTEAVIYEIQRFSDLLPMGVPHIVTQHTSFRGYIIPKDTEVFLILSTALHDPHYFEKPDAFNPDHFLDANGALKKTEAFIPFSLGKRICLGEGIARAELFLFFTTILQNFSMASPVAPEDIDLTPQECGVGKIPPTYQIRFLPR
Sequence of human CYP2A6, CYP2A6 (gene 1548) (P11509 whole entry, looked up): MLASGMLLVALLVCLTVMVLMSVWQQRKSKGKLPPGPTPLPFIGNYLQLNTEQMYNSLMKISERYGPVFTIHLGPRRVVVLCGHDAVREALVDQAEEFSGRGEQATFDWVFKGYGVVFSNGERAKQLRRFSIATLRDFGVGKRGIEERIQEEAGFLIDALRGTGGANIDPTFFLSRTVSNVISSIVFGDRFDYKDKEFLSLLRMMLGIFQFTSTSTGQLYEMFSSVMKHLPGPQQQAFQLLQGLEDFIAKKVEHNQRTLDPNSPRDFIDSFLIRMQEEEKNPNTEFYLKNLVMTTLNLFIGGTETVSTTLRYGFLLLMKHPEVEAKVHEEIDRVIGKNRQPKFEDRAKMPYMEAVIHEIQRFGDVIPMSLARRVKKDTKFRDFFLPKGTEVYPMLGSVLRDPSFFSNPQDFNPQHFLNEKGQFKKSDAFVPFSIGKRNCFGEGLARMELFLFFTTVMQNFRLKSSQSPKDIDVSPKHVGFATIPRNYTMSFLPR

As to `C[C@]12CC[C@@H]3c4ccc(O)cc4C[C@@H](CCCCCCCCCS(=O)CCCC(F)(F)C(F)(F)F)[C@H]3[C@@H]1CC[C@@H]2O` (stereo partly specified), the outcome in assay [1], in assay [2], in assay [3], in assay [4] and in assay [5] was inactive.

As for `CCOC(=O)COc1cc(-n2ncc(C(F)(F)F)c(C)c2=O)c(F)cc1Cl`, the result in assay [1], in [2], in assay [3], in assay [4] and in assay [5] was inactive.

Consider `S=C(S)NCCNC(=S)S.[Mn+2].[S-]C([S-])=NCCN=C([S-])[S-].[Zn+2]`, for which the result in assay [1], in assay [2], in assay [3], in assay [4], in assay [5] and in [6] was inactive. Also, the molecule was called inactive in assay [7], in assay [8] and in assay [9]. Also, the half-maximal activity concentration (AC50) in assay [2] was 7.86 µM (active) and 20 µM (active).

For `COCCO`, the result in assay [1], in assay [2], in [3], in assay [4] and in assay [5] was inactive.

`CC(C)(c1ccc(O)cc1)c1ccc(O)cc1`: the result in assay [1], in assay [2], in [3], in [5], in assay [6] and in [8] was inactive. Moreover, in assay [10], the call was inactive. Besides, the AC50 in assay [3] was 14.5 µM (active); in assay [4], 20.3 µM (active) and 28.7 µM (active) and 25.7 µM (active); in assay [8], 5.22 µM (active); in [10], 12.1 µM (active).

In the case of `CCC(C)OC(=O)N1CCCCC1CCO` (stereo unspecified), the result in [1], in assay [2], in assay [3], in assay [4] and in assay [5] was inactive.

In the case of `CCSC(=O)N(CC(C)C)CC(C)C`, the outcome in assay [1], in assay [2], in [3], in assay [4] and in [5] was inactive.

Turning to `Cc1nn(C)c(Oc2ccccc2)c1C=NOCc1ccc(C(=O)OC(C)(C)C)cc1`, the AC50 in [1] is 19 µM (active); in [3], 3.97 µM (active); in assay [4], 8.08 µM (active); in assay [5], 20 µM (active). For the same molecule, the outcome in assay [2] was inactive.

On to `CCN(Cc1c(F)cccc1Cl)c1c([N+](=O)[O-])cc(C(F)(F)F)cc1[N+](=O)[O-]`, for which, in assay [1], the result was inactive. Further, the AC50 in [2] was 8.35 µM (active); in assay [3], 8.25 µM (active); in assay [4], 20 µM (active); in assay [5], 11.4 µM (active).

In the case of `COC(=O)c1ccc(I)cc1S(=O)(=O)NC(=O)Nc1nc(C)nc(OC)n1`, the result in assay [1], in [2], in [3], in assay [4] and in assay [5] was inactive.

With `OB(O)O`, the result in assay [1], in [2], in assay [3], in [4] and in assay [5] was inactive.

Turning to `COc1nc(C)nc(NC(=O)NS(=O)(=O)c2ccccc2OCCCl)n1`, the outcome in [1], in [2], in [3], in assay [4] and in assay [5] was inactive.

For `CCCCOC(=O)[C@@H](C)Oc1ccc(Oc2ccc(C(F)(F)F)cn2)cc1`, the result in assay [1], in assay [2], in [3], in assay [4] and in assay [5] was inactive.

With `COc1c(Cl)ccc(Cl)c1C(=O)O`, the result in [1], in [2], in assay [3], in assay [4] and in assay [5] was inactive.

As to `CCCOC(=O)NCCCN(C)C`, the outcome in assay [1], in assay [2], in [3], in assay [4] and in assay [5] was inactive.

Regarding `CCOC(=O)c1ccc(O)cc1`, the result in assay [1], in [2], in assay [3], in [4] and in assay [5] was inactive.

With `N[C@@H](Cc1cc(I)c(Oc2ccc(O)c(I)c2)c(I)c1)C(=O)O`, the outcome in [1], in [2], in assay [3], in [4] and in assay [5] was inactive.

For `CCNc1nc(N)nc(Cl)n1`, the outcome in assay [1], in assay [2], in [3], in [4] and in assay [5] was inactive.

As to `CCN(CC)C(=O)c1cccc(C)c1`, the result in assay [1], in assay [2], in assay [3] and in assay [4] was inactive. For the same molecule, the AC50 in [5] was 13.9 µM (active).

In the case of `CC1(C)C(C=C(Cl)Cl)C1C(=O)OCc1cccc(Oc2ccccc2)c1` (stereo unspecified), the result in assay [1], in [2] and in assay [3] was inactive. Moreover, the AC50 is 14.8 µM (active) in assay [4] and 5.14 µM (active) in assay [5].

`CCCCOC(=O)C(C)Oc1ccc(Oc2ccc(C(F)(F)F)cn2)cc1` (stereo unspecified): the outcome in [1], in assay [2], in assay [3], in [4] and in assay [5] was inactive.

In the case of `C#C[C@]1(O)CC[C@H]2[C@@H]3CCC4=CC(=O)CC[C@@H]4[C@H]3CC[C@@]21CC`, the outcome in assay [1], in [2], in [4] and in assay [5] was inactive. In addition, the AC50 in assay [3] is 6.98 µM (active).

With `O=C(O)C1(C(=O)Nc2ccc(Cl)cc2Cl)CC1`, the result in [1], in assay [2], in assay [3] and in [5] was inactive. In addition, in assay [4], the AC50 was 12.3 µM (active).

As to `CCOC(=O)C(C)Oc1ccc(Oc2cnc3cc(Cl)ccc3n2)cc1` (stereo unspecified), the result in assay [1], in assay [2], in assay [3], in assay [4] and in assay [5] was inactive.

As to `COC(=O)c1ccc(CNS(C)(=O)=O)cc1S(=O)(=O)NC(=O)Nc1nc(OC)cc(OC)n1`, the outcome in [1], in assay [2], in assay [3], in assay [4] and in assay [5] was inactive.

With `CCC(O)=C1C(=O)CC(C(=O)O)CC1=O` (stereo unspecified), the result in assay [1], in [2], in [3], in [4] and in [5] was inactive.

As for `CCOC(=O)NCCOc1ccc(Oc2ccccc2)cc1`, in [1], the result was inactive. In addition, the AC50 is 15.6 µM (active) in [2], 30 µM (active) in assay [3], 16.2 µM (active) in [4] and 20 µM (active) in [5].

Values taken from PubChem BioAssay (EPA / NIEHS).
